Data published in PubChem BioAssay.
Active and inactive are the calls of the source. Unless noted, how the calls were made is not given here.

How the values were obtained:
[1] = tested on: Wnt5a (protein binding on small-molecule microarray); experiment: small molecules binding Wnt5a protein – biophysical, small-molecule microarray, 635/667 nm fluorescence, primary screen (AID 1142); settings: 635 nm fluorescence, higher = more signal;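 further: fluorescence read at 667 nm with signal to noise per printed feature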
[2] = ATP-based viability of Huh7 replicon cells – cell-based, CellTiter-Glo luminescence, basal, 48 h, cytotoxicity control for HCV replication inhibitor project, primary screen (AID 1143); settings: higher = more signal, called active from +8 up or from −8 down;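 further: Huh7 hepatoma cells carrying a hepatitis C replication reporter with no stimulus; test concentration not given here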
[3] = Pseudomonas biofilm growth suppression – PAO1 strain, BacTiter-Glo luminescence, LB-PBS, primary screen (AID 1144); settings: P. aeruginosa PAO1 biofilm, 12 h, higher = more signal
[4] = basal CRE-LacZ reporter activity in PC12 – cell-based, unstimulated, primary screen (AID 1145); settings: no forskolin, luminescence, 4.5 h, higher = more signal, called active from +8 up or from −8 down
[5] = forskolin-driven CRE-LacZ activity in PC12 – cell-based, CRE-LacZ reporter, forskolin-stimulated, primary screen (AID 1146); settings: luminescence, 4.5 h, higher = more signal, called active from +8 up or from −8 down;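 further: PC12 cells with 6xCRE LacZ reporter stimulated by forskolin 10 µM; beta-galactosidase reporter signal reflecting CREB driven transcription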
[6] = biological target: Streptavidin (Streptomyces avidinii) (UniProt P22629); experiment: compounds binding control protein streptavidin – biophysical, small-molecule microarray, 635/667 nm fluorescence, artefact control for SMM compound annotation, primary screen (AID 1147); settings: higher = more signal;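 further: signal reflects streptavidin binding to arrayed compounds as a control protein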
[7] = probe aInhba binding on compound microarray – biochemical, small-molecule microarray, 635/667 nm fluorescence, primary screen (AID 1148); settings: higher = more signal;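 further: score merges 667nm spot fluorescence with signal-to-noise for antibody binding to printed compounds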
Torsin-1A (Homo sapiens) [8] = biological target: Torsin-1A (Homo sapiens) (UniProt O14656); experiment: TOR1A wild-type binding on microarray – cell lysate, small-molecule microarray, lysate, 635/667 nm, primary screen (AID 1149); settings: COS7 hTOR1A-WT lysate, 635 nm fluorescence, higher = more signal
Torsin-1A (Homo sapiens) [9] = biological target: Torsin-1A (Homo sapiens) (UniProt O14656); experiment: torsin A mutant lysate binding on microarrays – cell lysate, small-molecule microarray, COS7 lysate, 635/667 nm fluorescence, primary screen (AID 1150); settings: COS7 hTOR1A mutant lysate, 635 nm fluorescence, higher = more signal;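 further: score pools 667 nm emission and signal to noise measuring lysate protein binding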
[10] = tested on: Sonic hedgehog protein (Shh); experiment: Sonic hedgehog microarray binding compounds – biochemical, small-molecule microarray, 635/667 nm fluorescence, primary screen (AID 1151); settings: 635 nm fluorescence, higher = more signal;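 further: Shh protein binding to compounds spotted on small-molecule microarray slides; score combines spot fluorescence intensity with signal-to-noise across triplicate slides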
[11] = optical density shifts of acrAB sulA E. coli – strain DRC41, OD650, 48 h, E. coli filamentation inducer project, primary screen (AID 1152); settings: higher = more signal, called active from +8 up or from −8 down;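 further: E. coli MC1000 strain DRC41 lacking acrAB efflux pump and sulA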
[12] = probe aLefty1 binding on compound microarray – biochemical, small-molecule microarray, 635/667 nm fluorescence, primary screen (AID 1153); settings: higher = more signal;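 further: score merges spot fluorescence with signal-to-noise ratio from the scanned slide images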
[13] = plasmodial surface anion channel blockers, osmotic lysis – cell-based, P. falciparum Indochina, OD700, 1 h, primary screen (AID 1154); settings: P. falciparum Indochina infected RBC osmotic lysis, higher = more signal, called active from +8 up or from −8 down
[14] = plasmodial surface anion channel blockers, osmotic lysis – cell-based, P. falciparum Indochina, OD700, 2 h, primary screen (AID 1155);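 further: lysis reports solute entry through the parasite surface anion channel PSAC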; settings: P. falciparum Indochina infected erythrocytes, higher = more signal, called active from +8 up or from −8 down
[15] = changes in parasitized red cell lysis, either direction – P. falciparum Indochina, OD700, 3 h, PSAC antagonist project, primary screen (AID 1156); settings: P. falciparum-infected erythrocytes, osmotic lysis, higher = more signal, called active from +8 up or from −8 down
[16] = plasmodial surface anion channel blockers, osmotic lysis – cell-based, P. falciparum Indochina, OD700, 18 h, primary screen (AID 1157); settings: P. falciparum Indochina infected erythrocytes, osmotic lysis OD700, 18 h; higher = more signal, called active from +8 up or from −8 down
[17] = S6 kinase pathway phospho-S6 level changes – cell-based, A549, cytoblot, luminescence, serum-stimulated, primary screen (AID 1158); settings: 5 h, higher = more signal;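 further: serum-stimulated A549 lung adenocarcinoma cells; signal is phosphorylated S6 detected by cytoblot immunostaining with HRP secondary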
[18] = biological target: NADPH oxidase 2 (Homo sapiens) (UniProt P04839); experiment: compounds shifting NOX2 Amplex Red fluorescence – cell-based, HEK293-NOX2, PMA-stimulated, NOX inhibitor project, primary screen (AID 1159); settings: 45 min, higher = more signal, called active from +8 up or from −8 down; further: test concentration not given here
[19] = biological target: NADPH oxidase 4 (Homo sapiens) (UniProt Q9NPH5); experiment: compounds shifting NOX4 Amplex Red fluorescence – cell-based, HEK293-NOX4, tetracycline-induced, NOX inhibitor project, primary screen (AID 1160); settings: HEK293-NOX4, Amplex Red H2O2 fluorescence, 45 min; higher = more signal, called active from +8 up or from −8 down
[20] = biological target: NADPH oxidase 5 (Homo sapiens) (UniProt Q96PH1); experiment: compounds shifting NOX5 Amplex Red fluorescence – cell-based, HEK293-NOX5, NOX inhibitor project, primary screen (AID 1161); settings: HEK293-NOX5, ionomycin, 45 min, higher = more signal
Chain of NADPH oxidase 5 (Homo sapiens) (Q96PH1 whole entry, looked up): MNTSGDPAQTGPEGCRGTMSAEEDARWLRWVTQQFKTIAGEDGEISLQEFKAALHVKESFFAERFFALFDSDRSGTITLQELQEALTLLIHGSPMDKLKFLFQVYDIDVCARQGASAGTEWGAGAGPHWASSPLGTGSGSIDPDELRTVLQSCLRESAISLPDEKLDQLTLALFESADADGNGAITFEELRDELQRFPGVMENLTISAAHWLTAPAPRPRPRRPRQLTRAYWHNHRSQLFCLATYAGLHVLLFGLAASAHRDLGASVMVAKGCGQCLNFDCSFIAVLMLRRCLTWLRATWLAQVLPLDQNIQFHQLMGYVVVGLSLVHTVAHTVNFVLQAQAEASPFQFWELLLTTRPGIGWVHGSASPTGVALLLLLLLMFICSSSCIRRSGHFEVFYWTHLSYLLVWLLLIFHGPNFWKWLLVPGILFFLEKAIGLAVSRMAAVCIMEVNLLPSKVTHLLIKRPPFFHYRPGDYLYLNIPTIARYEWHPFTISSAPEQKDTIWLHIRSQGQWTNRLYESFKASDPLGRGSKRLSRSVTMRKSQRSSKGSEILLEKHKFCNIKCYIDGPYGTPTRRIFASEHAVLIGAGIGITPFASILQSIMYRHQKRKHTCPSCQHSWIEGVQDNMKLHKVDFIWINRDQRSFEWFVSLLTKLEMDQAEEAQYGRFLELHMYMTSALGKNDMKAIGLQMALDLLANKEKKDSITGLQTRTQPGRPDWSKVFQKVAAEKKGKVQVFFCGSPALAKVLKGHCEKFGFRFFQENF

Chain of NADPH oxidase 2 (Homo sapiens) (P04839 whole entry, looked up): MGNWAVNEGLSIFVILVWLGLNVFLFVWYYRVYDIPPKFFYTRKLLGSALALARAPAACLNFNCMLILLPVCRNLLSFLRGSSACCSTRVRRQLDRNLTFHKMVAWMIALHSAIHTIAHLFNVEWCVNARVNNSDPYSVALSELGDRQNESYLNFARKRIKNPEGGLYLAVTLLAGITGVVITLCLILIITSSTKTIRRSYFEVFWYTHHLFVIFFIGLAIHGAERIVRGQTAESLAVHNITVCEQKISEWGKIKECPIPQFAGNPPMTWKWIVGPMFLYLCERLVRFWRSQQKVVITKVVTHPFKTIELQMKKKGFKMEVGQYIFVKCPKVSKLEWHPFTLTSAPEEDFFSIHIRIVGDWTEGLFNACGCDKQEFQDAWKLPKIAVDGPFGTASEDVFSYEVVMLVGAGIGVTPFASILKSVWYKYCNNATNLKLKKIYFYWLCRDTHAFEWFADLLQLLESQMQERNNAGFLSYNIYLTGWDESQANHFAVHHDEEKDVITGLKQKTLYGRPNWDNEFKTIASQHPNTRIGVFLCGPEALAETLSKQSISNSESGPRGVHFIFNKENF
Chain of Torsin-1A (Homo sapiens) (O14656 whole entry, looked up): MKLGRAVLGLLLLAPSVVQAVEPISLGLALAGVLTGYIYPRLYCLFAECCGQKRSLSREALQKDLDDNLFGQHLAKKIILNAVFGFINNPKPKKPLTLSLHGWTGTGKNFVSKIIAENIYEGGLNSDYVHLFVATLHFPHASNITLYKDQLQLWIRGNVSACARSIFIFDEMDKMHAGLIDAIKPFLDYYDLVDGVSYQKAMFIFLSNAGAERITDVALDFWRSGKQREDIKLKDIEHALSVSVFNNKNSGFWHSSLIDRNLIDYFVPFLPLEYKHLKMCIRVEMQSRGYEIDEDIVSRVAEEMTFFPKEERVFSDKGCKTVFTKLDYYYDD
Chain of NADPH oxidase 4 (Homo sapiens) (Q9NPH5 whole entry, looked up): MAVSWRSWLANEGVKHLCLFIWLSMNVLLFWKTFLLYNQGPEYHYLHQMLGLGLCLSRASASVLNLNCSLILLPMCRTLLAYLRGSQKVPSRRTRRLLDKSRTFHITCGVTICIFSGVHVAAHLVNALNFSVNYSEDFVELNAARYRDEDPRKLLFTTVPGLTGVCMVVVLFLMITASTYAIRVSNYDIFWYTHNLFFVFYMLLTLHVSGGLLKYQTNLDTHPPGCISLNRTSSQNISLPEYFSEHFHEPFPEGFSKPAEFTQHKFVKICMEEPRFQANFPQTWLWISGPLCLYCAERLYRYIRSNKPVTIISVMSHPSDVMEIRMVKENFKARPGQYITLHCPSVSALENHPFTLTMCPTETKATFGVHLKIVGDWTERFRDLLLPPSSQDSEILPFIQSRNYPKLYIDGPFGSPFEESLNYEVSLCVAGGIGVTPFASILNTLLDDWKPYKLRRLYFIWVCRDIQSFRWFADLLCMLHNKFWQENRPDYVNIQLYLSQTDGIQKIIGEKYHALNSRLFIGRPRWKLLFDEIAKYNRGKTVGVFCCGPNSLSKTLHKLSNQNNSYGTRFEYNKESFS
Chain of Streptavidin (Streptomyces avidinii) (P22629 whole entry, looked up): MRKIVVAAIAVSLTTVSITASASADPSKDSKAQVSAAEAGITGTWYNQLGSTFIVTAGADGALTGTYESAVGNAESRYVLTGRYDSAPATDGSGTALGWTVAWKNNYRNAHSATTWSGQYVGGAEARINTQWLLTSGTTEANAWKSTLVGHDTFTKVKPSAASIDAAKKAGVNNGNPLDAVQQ

SMILES | composite z-score [1] | z-score [2] | z-score [3] | z-score [4] | z-score [5] | composite z-score [6] | composite z-score [7] | composite z-score (Torsin-1A (Homo sapiens) [8]) | composite z-score (Torsin-1A (Homo sapiens) [9]) | composite z-score [10] | z-score [11] | composite z-score [12] | z-score [13] | z-score [14] | z-score [15] | z-score [16] | z-score [17] | z-score [18] | z-score [19] | z-score [20]
CC(C)(C)OC(=O)CC[C@]1(C(=O)O)N=C(c2ccc(OCCCO)cc2)O[C@H]1c1ccccc1CN=[N+]=[N-] | 0.108 | 0.109 (inactive) | 0.618 (inactive) | -1.09 (inactive) | -1.7 (inactive) | -0.247 | 0.0074 | -0.61 | -0.13 | -0.533 | 0.59 (inactive) | 0.0355 | 16.3 (active) | 1.36 (inactive) | 0.0614 (inactive) | 0.594 (inactive) | 0.172 | 0.433 (inactive) | 1.01 (inactive) | 1
Cc1ccc(S[C@]2(C(=O)NC(C)C)CC(=O)N(C3Cc4ccccc4C3)[C@@H]2c2ccc(CO)cc2I)cc1 | -0.511 | -1.83 (inactive) | -0.0878 (inactive) | 0.622 (inactive) | 1.28 (inactive) | -0.959 | -0.355 | -1.49 | -0.009 | -0.274 | 0.135 (inactive) | -0.788 | 8.47 (active) | 1.39 (inactive) | 1.67 (inactive) | 0.13 (inactive) | -0.086 | 1.87 (inactive) | -1.89 (inactive) | 1.23
[N-]=[N+]=NCc1ccccc1C[C@@]1(C(=O)N2CCCCC2)N=C(c2ccc(OCCCO)cc2)O[C@@H]1c1ccccc1N=[N+]=[N-] | -0.269 | -3.28 (inactive) | 1.48 (inactive) | 0.596 (inactive) | -1.16 (inactive) | 0.75 | -0.209 | 0.704 | 0.826 | 0.0369 | 0.842 (inactive) | -0.126 | 31.2 (active) | 30.4 (active) | 2.6 (inactive) | 3.27 (inactive) | -0.0417 | 1.2 (inactive) | -0.0332 (inactive) | -1.27
O=C(N1CCCCC1)[C@@]1(Cc2ccccc2)COC(c2ccc(OCCCO)cc2)=N1 | 1.03 | -2.49 (inactive) | 0.496 (inactive) | -0.128 (inactive) | -0.628 (inactive) | 0.85 | 0.322 | 0.442 | 0.67 | 0.934 | 0.436 (inactive) | 0.461 | 20.9 (active) | 3.44 (inactive) | 1.32 (inactive) | 0.42 (inactive) | -0.666 | -4.59 (inactive) | -0.936 (inactive) | -2.26
C=CC[C@H](OC(=O)Nc1ccc(OC)cc1)c1ccc(O)c2ccccc12 | 0.49 | -4.26 (inactive) | -1.4 (inactive) | 0.935 (inactive) | 5.57 (inactive) | 0.855 | 0.0275 | 0.51 | 0.696 | 1.66 | -0.326 (inactive) | 0.122 | 5.07 (inactive) | 0.919 (inactive) | -0.0585 (inactive) | 0.328 (inactive) | -0.93 | -6.04 (inactive) | -1.58 (inactive) | -0.343
O=C1c2ccccc2[C@](Cc2ccccc2I)(C(=O)NCCN2CCOCC2)[C@H](c2ccc(CO)cc2)N1Cc1ccccc1 | 0.265 | -1.98 (inactive) | 0.536 (inactive) | 0.649 (inactive) | 0.413 (inactive) | 1.17 | 0.444 | 0.0373 | 0.802 | 1.21 | -0.381 (inactive) | 0.641 | 4.18 (inactive) | 0.815 (inactive) | -0.188 (inactive) | 0.352 (inactive) | -0.0041 | 0.744 (inactive) | 0.91 (inactive) | 0.665
C=CCNC(=O)[C@@H]1[C@H]2C(=O)O[C@H](c3ccccc3)[C@H](c3ccccc3)N2[C@H](c2ccccc2OCCO)[C@@]12C(=O)N(C(=O)OCCOC)c1ccc(C#CC3=CCCCC3)cc12 | 0.18 | -4.3 (inactive) | -0.348 (inactive) | 0.0614 (inactive) | -1.49 (inactive) | 0.497 | -0.146 | 0.458 | 0.669 | 0.634 | 0.889 (inactive) | -0.0075 | 2.66 (inactive) | 0.741 (inactive) | 0.123 (inactive) | 0.906 (inactive) | 0.325 | 1.54 (inactive) | 1.44 (inactive) | 1.32
CC(C)OC(=O)CC(=O)CC(O)c1cccc(C#N)c1 (stereo not given) | 0.167 | -2.13 (inactive) | -0.461 (inactive) | -0.63 (inactive) | -0.291 (inactive) | 1.35 | 0.0841 | 0.863 | 1.97 | -0.206 | 1.27 (inactive) | 0.273 | 1.65 (inactive) | -0.261 (inactive) | -1.36 (inactive) | -1.2 (inactive) | 1.29 | 0.247 (inactive) | 0.89 (inactive) | -0.0191
